In PubChem BioAssay:
Calls of active or inactive are those of the source.

Tests used:
[1] = optical density shifts of acrAB sulA E. coli – strain DRC41, OD650, 48 h, E. coli filamentation inducer project, primary screen (AID 1152); details: higher = more signal, called active from +8 up or from −8 down;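 further: E. coli MC1000 strain DRC41 lacking acrAB efflux pump and sulA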
[2] = probe aLefty1 binding on compound microarray – biochemical, small-molecule microarray, 635/667 nm fluorescence, primary screen (AID 1153); details: higher = more signal;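 further: score merges spot fluorescence with signal-to-noise ratio from the scanned slide images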
[3] = plasmodial surface anion channel blockers, osmotic lysis – cell-based, P. falciparum Indochina, OD700, 1 h, primary screen (AID 1154); details: P. falciparum Indochina infected RBC osmotic lysis, higher = more signal, called active from +8 up or from −8 down
[4] = plasmodial surface anion channel blockers, osmotic lysis – cell-based, P. falciparum Indochina, OD700, 2 h, primary screen (AID 1155);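 further: lysis reports solute entry through the parasite surface anion channel PSAC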; details: P. falciparum Indochina infected erythrocytes, higher = more signal, called active from +8 up or from −8 down
[5] = changes in parasitized red cell lysis, either direction – P. falciparum Indochina, OD700, 3 h, PSAC antagonist project, primary screen (AID 1156); details: P. falciparum-infected erythrocytes, osmotic lysis, higher = more signal, called active from +8 up or from −8 down
[6] = plasmodial surface anion channel blockers, osmotic lysis – cell-based, P. falciparum Indochina, OD700, 18 h, primary screen (AID 1157); details: P. falciparum Indochina infected erythrocytes, osmotic lysis OD700, 18 h; higher = more signal, called active from +8 up or from −8 down
[7] = S6 kinase pathway phospho-S6 level changes – cell-based, A549, cytoblot, luminescence, serum-stimulated, primary screen (AID 1158); details: 5 h, higher = more signal;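 further: serum-stimulated A549 lung adenocarcinoma cells; signal is phosphorylated S6 detected by cytoblot immunostaining with HRP secondary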
[8] = target: NADPH oxidase 2 (Homo sapiens) (UniProt P04839); test: compounds shifting NOX2 Amplex Red fluorescence – cell-based, HEK293-NOX2, PMA-stimulated, NOX inhibitor project, primary screen (AID 1159); details: 45 min, higher = more signal, called active from +8 up or from −8 down; further: test concentration not given here
Chain of NADPH oxidase 2 (Homo sapiens) (P04839 whole entry, looked up): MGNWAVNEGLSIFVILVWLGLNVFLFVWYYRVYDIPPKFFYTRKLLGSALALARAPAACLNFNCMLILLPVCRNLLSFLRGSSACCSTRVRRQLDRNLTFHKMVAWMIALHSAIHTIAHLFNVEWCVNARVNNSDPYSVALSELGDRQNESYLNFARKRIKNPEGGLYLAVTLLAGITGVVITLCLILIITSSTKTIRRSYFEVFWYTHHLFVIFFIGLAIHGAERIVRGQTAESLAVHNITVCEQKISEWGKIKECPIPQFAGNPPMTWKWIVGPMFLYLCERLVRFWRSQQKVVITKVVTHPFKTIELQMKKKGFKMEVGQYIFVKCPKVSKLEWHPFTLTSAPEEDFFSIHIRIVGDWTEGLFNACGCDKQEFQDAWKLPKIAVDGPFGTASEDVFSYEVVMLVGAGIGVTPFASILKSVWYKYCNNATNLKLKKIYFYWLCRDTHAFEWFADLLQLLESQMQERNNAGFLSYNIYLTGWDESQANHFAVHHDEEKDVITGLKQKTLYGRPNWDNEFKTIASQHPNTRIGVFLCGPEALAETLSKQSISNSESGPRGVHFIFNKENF

[9] = target: NADPH oxidase 4 (Homo sapiens) (UniProt Q9NPH5); test: compounds shifting NOX4 Amplex Red fluorescence – cell-based, HEK293-NOX4, tetracycline-induced, NOX inhibitor project, primary screen (AID 1160); details: HEK293-NOX4, Amplex Red H2O2 fluorescence, 45 min; higher = more signal, called active from +8 up or from −8 down
Chain of NADPH oxidase 4 (Homo sapiens) (Q9NPH5 whole entry, looked up): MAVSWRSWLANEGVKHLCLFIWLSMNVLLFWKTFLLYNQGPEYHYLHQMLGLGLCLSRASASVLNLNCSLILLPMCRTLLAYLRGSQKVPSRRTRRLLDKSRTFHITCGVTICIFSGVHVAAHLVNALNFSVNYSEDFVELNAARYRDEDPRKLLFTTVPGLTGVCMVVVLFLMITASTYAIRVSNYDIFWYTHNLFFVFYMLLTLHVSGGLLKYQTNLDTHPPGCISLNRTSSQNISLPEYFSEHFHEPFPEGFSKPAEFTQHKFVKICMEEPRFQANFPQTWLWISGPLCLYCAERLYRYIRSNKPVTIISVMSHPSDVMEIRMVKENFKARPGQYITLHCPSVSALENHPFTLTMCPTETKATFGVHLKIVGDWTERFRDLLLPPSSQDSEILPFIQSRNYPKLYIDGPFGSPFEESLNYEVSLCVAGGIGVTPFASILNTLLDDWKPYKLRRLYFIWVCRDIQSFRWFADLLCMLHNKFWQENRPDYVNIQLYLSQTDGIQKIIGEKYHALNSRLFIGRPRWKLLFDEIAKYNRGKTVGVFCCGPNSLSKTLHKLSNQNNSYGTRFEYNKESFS

[10] = target: NADPH oxidase 5 (Homo sapiens) (UniProt Q96PH1); test: compounds shifting NOX5 Amplex Red fluorescence – cell-based, HEK293-NOX5, NOX inhibitor project, primary screen (AID 1161); details: HEK293-NOX5, ionomycin, 45 min, higher = more signal
Chain of NADPH oxidase 5 (Homo sapiens) (Q96PH1 whole entry, looked up): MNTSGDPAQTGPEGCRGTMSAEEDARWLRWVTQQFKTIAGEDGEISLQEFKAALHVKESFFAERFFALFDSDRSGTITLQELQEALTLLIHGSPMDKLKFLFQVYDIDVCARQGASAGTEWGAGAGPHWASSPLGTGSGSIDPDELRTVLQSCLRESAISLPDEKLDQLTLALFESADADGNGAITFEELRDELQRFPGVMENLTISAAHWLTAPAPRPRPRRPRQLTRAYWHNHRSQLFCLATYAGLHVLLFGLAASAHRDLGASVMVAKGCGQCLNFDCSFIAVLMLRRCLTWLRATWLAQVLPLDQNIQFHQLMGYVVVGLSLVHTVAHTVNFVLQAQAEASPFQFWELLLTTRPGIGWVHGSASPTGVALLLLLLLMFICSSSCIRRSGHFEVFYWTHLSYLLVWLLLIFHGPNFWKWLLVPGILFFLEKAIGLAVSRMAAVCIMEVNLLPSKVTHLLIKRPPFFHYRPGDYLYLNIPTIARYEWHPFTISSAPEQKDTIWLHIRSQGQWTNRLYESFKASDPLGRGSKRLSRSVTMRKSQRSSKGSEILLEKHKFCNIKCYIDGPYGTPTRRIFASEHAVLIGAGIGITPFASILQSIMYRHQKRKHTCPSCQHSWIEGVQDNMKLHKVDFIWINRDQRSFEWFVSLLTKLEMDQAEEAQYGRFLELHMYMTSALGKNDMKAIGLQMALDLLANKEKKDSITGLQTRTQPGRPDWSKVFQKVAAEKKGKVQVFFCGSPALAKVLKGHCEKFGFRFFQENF

NCCCCCNC(=O)[C@@H]1C[C@@H]2C(=O)N[C@@H](Cc3ccccc3)C(=O)N2[C@@H]1c1ccc(O)cc1
z-score [1]: -1.16 (inactive)
composite z-score [2]: 0.176
z-score [3]: 1.24 (inactive)
z-score [4]: 0.24 (inactive)
z-score [5]: -0.648 (inactive)
z-score [6]: -0.116 (inactive)
z-score [7]: -0.358
z-score [8]: 0.713 (inactive)
z-score [9]: 0.539 (inactive)
z-score [10]: -0.657

COC(=O)[C@@]1(Cc2ccccc2)N=C(c2ccc(OCCCO)cc2)O[C@H]1c1ccccc1
z-score [1]: 0.792 (inactive)
composite z-score [2]: 0.236
z-score [3]: 23.4 (active)
z-score [4]: 12.2 (active)
z-score [5]: 0.737 (inactive)
z-score [6]: 1.89 (inactive)
z-score [7]: -0.182
z-score [8]: -5.76 (inactive)
z-score [9]: -0.904 (inactive)
z-score [10]: -3

CCCC[C@@H]1C[C@H]1[C@@H](NC(=O)c1cccs1)c1ccc(-c2ccccc2)cc1
z-score [1]: -1.89 (inactive)
composite z-score [2]: 0.142
z-score [3]: 2.41 (inactive)
z-score [4]: 0.856 (inactive)
z-score [5]: -0.398 (inactive)
z-score [6]: 0.668 (inactive)
z-score [7]: -0.993
z-score [8]: -0.939 (inactive)
z-score [9]: -0.827 (inactive)
z-score [10]: 0.936

O=C1NC(=O)C2C1C=CC(C(O)c1cc(C(F)(F)F)cc(C(F)(F)F)c1)N2Nc1ccccn1 (stereo not given)
z-score [1]: -1.87 (inactive)
composite z-score [2]: 0.127
z-score [3]: 0.499 (inactive)
z-score [4]: 0.701 (inactive)
z-score [5]: -0.0477 (inactive)
z-score [6]: 0.827 (inactive)
z-score [7]: -0.822
z-score [8]: -1.17 (inactive)
z-score [9]: -1.72 (inactive)
z-score [10]: -2.4

COCCOC(=O)N1C(=O)[C@@]2(c3ccccc31)[C@H](c1ccc(O)cc1)N1[C@H](c3ccccc3)[C@H](c3ccccc3)OC(=O)[C@H]1[C@@H]2C(=O)Nc1nc2ccccc2s1
z-score [1]: 0.894 (inactive)
composite z-score [2]: 0.541
z-score [3]: 1.31 (inactive)
z-score [4]: 1.1 (inactive)
z-score [5]: 0.109 (inactive)
z-score [6]: 1.41 (inactive)
z-score [7]: 0.172
z-score [8]: 1.41 (inactive)
z-score [9]: 0.449 (inactive)
z-score [10]: 1.41

Cc1ccc(N2C(=O)c3ccccc3[C@@H](C(=O)NC3CC3)[C@@H]2c2ccc(CO)cc2)nc1
z-score [1]: -0.0739 (inactive)
composite z-score [2]: -0.138
z-score [3]: 1.92 (inactive)
z-score [4]: -0.325 (inactive)
z-score [5]: 0.62 (inactive)
z-score [6]: -0.0389 (inactive)
z-score [7]: -0.179
z-score [8]: 0.355 (inactive)
z-score [9]: -0.647 (inactive)
z-score [10]: -1.51

CC(C)C(CO)N1C(=O)[C@@H]2C3C(=O)OCCC/C=C\[C@H]3OC23C=CCN(CCN2CCOCC2)C(=O)[C@@H]13 (stereo not given in full)
z-score [1]: -0.385 (inactive)
composite z-score [2]: -0.07
z-score [3]: 0.81 (inactive)
z-score [4]: 0.179 (inactive)
z-score [5]: 0.148 (inactive)
z-score [6]: 0.16 (inactive)
z-score [7]: -0.158
z-score [8]: 1 (inactive)
z-score [9]: 0.401 (inactive)
z-score [10]: 1.4

CC1(C)[C@@H]2CC(C(O)C3C=CC4C(=O)N(c5ccccc5)C(=O)C4N3Nc3ccc([N+](=O)[O-])cc3)=C[C@H]1C2 (stereo not given in full)
z-score [1]: -1.03 (inactive)
composite z-score [2]: 0.404
z-score [3]: 14.3 (active)
z-score [4]: 2.98 (inactive)
z-score [5]: 2.92 (inactive)
z-score [6]: 1.56 (inactive)
z-score [7]: -0.539
z-score [8]: -0.0932 (inactive)
z-score [9]: -1.02 (inactive)
z-score [10]: -2.02

CC(C)[Si]1(C(C)C)O[C@@H](c2ccccc2)c2cc(-c3ccc(-c4ccc(Cl)c(Cl)c4)o3)nc(-c3ccccc3)c21
z-score [1]: -1.12 (inactive)
composite z-score [2]: -0.0611
z-score [3]: 0.704 (inactive)
z-score [4]: 0.0805 (inactive)
z-score [5]: -0.449 (inactive)
z-score [6]: 0.656 (inactive)
z-score [7]: -0.121
z-score [8]: -0.364 (inactive)
z-score [9]: 1.36 (inactive)
z-score [10]: 1.26

O=C1NC(=O)C2C1C=CC(C(O)c1cccs1)N2Nc1ccc(Cl)cc1Cl (stereo not given)
z-score [1]: -0.713 (inactive)
composite z-score [2]: -0.012
z-score [3]: 2.33 (inactive)
z-score [4]: 1.32 (inactive)
z-score [5]: -0.0207 (inactive)
z-score [6]: 1.34 (inactive)
z-score [7]: -0.27
z-score [8]: -0.483 (inactive)
z-score [9]: -4.81 (inactive)
z-score [10]: -1.57

Cc1ccc(S[C@]2(C(=O)NCCCN(C)C)CC(=O)N(Cc3cc(C(F)(F)F)cc(C(F)(F)F)c3)[C@@H]2c2ccc(CO)cc2I)cc1
z-score [1]: 0.272 (inactive)
composite z-score [2]: 1.37
z-score [3]: 3.48 (inactive)
z-score [4]: 1.12 (inactive)
z-score [5]: -1.36 (inactive)
z-score [6]: 0.303 (inactive)
z-score [7]: -0.232
z-score [8]: 1.28 (inactive)
z-score [9]: -1.25 (inactive)
z-score [10]: 2.43

C[C@H]1NC(=O)[C@@]23C(=O)N[C@@H](Cc4ccccc4)C2[C@H](C)[C@@]2(C)O[C@H]2C3/C=C/C/C=C\CNC(=O)[C@@H]2CCCN2C1=O (stereo not given in full)
z-score [1]: -0.0438 (inactive)
composite z-score [2]: -0.0046
z-score [3]: 0.306 (inactive)
z-score [4]: 0.189 (inactive)
z-score [5]: 0.159 (inactive)
z-score [6]: 0.108 (inactive)
z-score [7]: -0.199
z-score [8]: -0.0374 (inactive)
z-score [9]: 1.41 (inactive)
z-score [10]: 0.41
